EBV gp42 inh = Epstein-Barr virus gp42 inhibitors, primary screen, biochemical, uHTS, fluorescence polarization. AID 1085, 2008. inhibition, % (tested at 21.74 µM). hit rate 0.42% among 220,000. Glycoprotein 42 (Epstein-Barr virus (strain AG876)), Q1HVG2. Fluorescence polarization binding assay, mP read-out; in the data active means inhibition above about 50%
PABP polyA inh = PABP poly(A) RNA binding inhibitors, primary screen, biochemical, fluorescence polarization, uHTS; Polyadenylate-binding protein 1 (Homo sapiens), P11940; calls only at 35 µM; hit rate 1% among 290,000; AID 2014, 2009;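 further: calls also rest on retests at 20 µM and on dose response follow-up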
eIF4H inh = human eIF4H binding inhibitors, primary screen, translation initiation inhibitor project, biochemical, uHTS, fluorescence polarization | eIF4H fluorescence polarization binding assay | hit rate 0.94% among 290,000 | inhibition, % at 35 µM | Eukaryotic translation initiation factor 4H (Homo sapiens), Q15056 | AID 2012, 2009;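 further: calls also rest on retests at 20 µM and on dose response follow-up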
PABP1 MLLE inh = inhibitors of PABP1 MLLE–PAM2 peptide binding, primary screen, biochemical, fluorescence polarization, FITC-PAM2, GST-MLLE. Polyadenylate-binding protein 1 (Homo sapiens), P11940. inhibition, % at 20 µM. hit rate 0.36% among 360,000. AID 588489, 2011; in the data active means inhibition above about 35%, passing the limit was not always enough;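 further: plate controls were DMSO wells with GST-MLLE for no effect and wells lacking GST-MLLE protein for full effect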
MEX-5 binding = MEX-5 zinc finger RNA-binding disruptors – biochemical, C. elegans, fluorescence polarization, MLPCN library, primary screen. Zinc finger protein mex-5 (Caenorhabditis elegans), Q9XUB2. MEX-5/FITC-TCR2 RNA binding; stronger effect = lower value. activity score (negative = inhibition of binding), % at 10 µM. hit rate 0.38% among 300,000. AID 1832, 2009;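 active means inhibition past about -25% in most replicates, and total fluorescence under double the plate's negative control median, limit read from the data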;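 further: 0% = DMSO and -100% = 5 µM competing unlabeled TCR2 RNA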
* hit, by the source's call. Hits are enriched below; roughly 1.8% of the tested compounds scored in any of these assays. Unless noted, how the calls were made is not given here.

Screening COc1cc(NC(=O)CSc2nc3ncnc(N)c3[nH]2)c(C(=O)O)cc1OC returned PABP polyA inh inactive, eIF4H inh -3.8, PABP1 MLLE inh -10.1 and MEX-5 binding -30.7*.
Screening O=c1[nH]c2cc3c(cc2cc1CN(CCCO)Cc1nnnn1Cc1ccc(F)cc1)OCO3 returned EBV gp42 inh -7.0, PABP polyA inh inactive, eIF4H inh 4.1, PABP1 MLLE inh 45.9* and MEX-5 binding -2.8.
For CCCCC(=O)N(C)c1c(CC)nc2c(OCC(=O)N(C)C)cccn12 the results were PABP1 MLLE inh 8.4.
Screening O=C(Oc1ccccc1N1C(=O)C2CCCCC2C1=O)c1ccccc1F (stereo not drawn) returned EBV gp42 inh -4.0, PABP polyA inh inactive, eIF4H inh active, PABP1 MLLE inh 8.6 and MEX-5 binding -2.2.
Cc1c(C(=O)OCC(=O)N2CCC(C)CC2)oc2ccccc12 was read as PABP1 MLLE inh 12.1 and MEX-5 binding 1.6.
For COc1ccccc1CNC(=O)COC(=O)c1cnccn1 the results were EBV gp42 inh -0.8, PABP polyA inh inactive, eIF4H inh -14.5, PABP1 MLLE inh 14.3 and MEX-5 binding -2.1.
Screening COc1ccc(OCC(=O)Nc2nc3c(s2)CCCC3)cc1 returned PABP polyA inh inactive, eIF4H inh -3.5, PABP1 MLLE inh -33.6 and MEX-5 binding -3.2.
For CC(C)c1ccc(C(C(C(=O)c2ccccc2)N2CCOCC2)N2CCOCC2)cc1 (stereo not drawn) the results were PABP1 MLLE inh -4.0.
Screening Cc1ccsc1C(=O)N1CCC1(C)C(=O)NCCC#N (stereo not drawn) returned PABP1 MLLE inh -3.4.
O=C1Nc2ccccc2N=C(c2ccc3c(c2)OCO3)C1N(C(=O)c1ccc2ccccc2c1)C1CC1 (stereo not drawn) was read as PABP1 MLLE inh 2.8.
`O=C(Cn1c2ccccc2c(=O)c2ccccc21)N/N=C/c1ccc(N2CCCC2)c([N+](=O)[O-])c1` gave EBV gp42 inh 73.9*, PABP polyA inh inactive, eIF4H inh 34.9, PABP1 MLLE inh -9.1 and MEX-5 binding 0.5.
Screening COc1ccc(NC(=O)c2ccc(NCCN3C(=O)CCC3=O)c([N+](=O)[O-])c2)cc1 returned EBV gp42 inh 21.8, PABP polyA inh active, eIF4H inh inconclusive, PABP1 MLLE inh -8.6 and MEX-5 binding -0.8.
`O=C1Nc2ccccc2SC(c2ccccc2)C1O` (stereo not drawn) gave EBV gp42 inh 66.6*, PABP polyA inh active, eIF4H inh inconclusive, PABP1 MLLE inh -3.1 and MEX-5 binding -5.9.
For COc1ccc(CNC(=O)CC[C@H]2O[C@@H](n3cnc4c(NC(=O)c5ccccc5)ncnc43)[C@H](O)[C@@H]2O)cc1 the results were PABP1 MLLE inh 7.7.
For O=c1c(/C=C(\O)c2ccccc2)nc2ccccc2n1-c1ccccc1 the results were EBV gp42 inh 175.6*, PABP polyA inh inconclusive, eIF4H inh inconclusive, PABP1 MLLE inh -63.3 and MEX-5 binding -52.8*.
NS(=O)(=O)c1ccc(-c2ccc(C=O)o2)cc1 was read as EBV gp42 inh -18.3, PABP polyA inh inactive, eIF4H inh -4.0, PABP1 MLLE inh -16.2 and MEX-5 binding -4.1.
For c1ccc(-c2csc(NC3=NCCCCC3)n2)cc1 the results were EBV gp42 inh -5.5, PABP polyA inh active, eIF4H inh 2.5*, PABP1 MLLE inh -6.9 and MEX-5 binding 1.8.
Screening CC(C)OC(=O)CC(=O)CSc1nc(-c2ccc(F)cc2)cc(-c2ccccc2)c1C#N returned EBV gp42 inh -32.3, PABP polyA inh active, eIF4H inh 87.6*, PABP1 MLLE inh 20.4 and MEX-5 binding 0.3.
COc1cc(/C=C/C(=O)Nc2nnc(CC(C)C)s2)cc(OC)c1OC was read as EBV gp42 inh -23.6, PABP polyA inh inactive, eIF4H inh -0.7, PABP1 MLLE inh -1.7 and MEX-5 binding 2.8.
For COc1ccc(NC(=S)Nc2cccc(C(C)=O)c2)cc1OC the results were EBV gp42 inh -9.7, PABP polyA inh inactive, eIF4H inh 4.3, PABP1 MLLE inh 21.1 and MEX-5 binding -0.1.
COc1cc(-c2cc(=O)c3ccc(O)cc3o2)cc(OC)c1OC was read as PABP1 MLLE inh 45.5*.

Source: PubChem BioAssay
